Screening data as filed in PubChem.
RORg inh = qHTS for inhibitors of ROR gamma transcriptional activity; Drosophila S2 Gal4-RORgamma UAS-luciferase reporter, 20 h; Potency, µM (doses to about 53.6 µM), without a hit: at the top dose activity change, negative = inhibition, actives largely listed as inhibitors; actives 5.4% (n = 310,000); note: % is set by controls: 0 for no effect and ±100 for the full control effect; nearly all actives have a fitted effect of over 60% in size
Target sequence (P51450 whole entry, looked up, the tested form may be a part): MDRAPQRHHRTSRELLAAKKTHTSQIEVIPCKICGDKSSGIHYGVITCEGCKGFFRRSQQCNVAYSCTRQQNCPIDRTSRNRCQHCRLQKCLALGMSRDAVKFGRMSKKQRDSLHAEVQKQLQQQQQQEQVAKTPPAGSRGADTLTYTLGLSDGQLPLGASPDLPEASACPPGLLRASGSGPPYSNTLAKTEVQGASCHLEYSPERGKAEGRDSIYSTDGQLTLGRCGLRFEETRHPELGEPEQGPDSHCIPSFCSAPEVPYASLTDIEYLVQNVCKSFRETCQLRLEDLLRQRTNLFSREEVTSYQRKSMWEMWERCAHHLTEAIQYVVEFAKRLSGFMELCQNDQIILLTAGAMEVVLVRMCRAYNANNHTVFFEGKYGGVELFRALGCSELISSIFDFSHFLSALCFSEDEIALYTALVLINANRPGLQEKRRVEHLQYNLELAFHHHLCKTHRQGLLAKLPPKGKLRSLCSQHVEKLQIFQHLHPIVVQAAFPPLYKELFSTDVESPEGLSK
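Luciferase reporter read in Schneider cells carrying Gal4-RORγ (mouse) and UAS-Photinus luciferase; cells given compound 1 h before 700 uM copper sulfate induction, then incubated 20 h at ambient temperature.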
KB-V1 cytotox = qHTS assay for MDR1-selective chemotherapeutics: Primary screen using the drug-selected MDR subline cells KB-V1. actives 3.4% (n = 400,000). KB-V1 MDR cells viability, CellTiter-Glo, 72 h. AID 1347076, 2019. Potency, µM (top dose mostly 46.1 µM), most hits filed as cytotoxic; note: % is set by controls: 0 for no effect and ±100 for the full control effect; nearly all actives have a fitted effect of over 60% in size
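qHTS viability screen in drug-selected KB-V1 MDR cells: 72 h compound treatment at 37 degrees C, ATP luminescence end point.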
MCF10A rereplic = A quantitative high throughput screen for small molecules that induce DNA re-replication in MCF 10a normal breast cells; actives 2.9% (n = 350,000); Potency, µM (series often up to 46.1 µM), for inactives: at the top dose activity, positive = re-replication, most hits filed as activators; MCF 10A DNA re-replication, Hoechst nuclear intensity, 48 h; AID 624296, 2012; note: % of control where 0% means no effect; nearly all actives have a fitted effect of over 50% in size
Gal4-VP16 FLuc = VP16 counterscreen qHTS for inhibitors of ROR gamma transcriptional activity. actives 3.5% (n = 310,000). Drosophila S2 Gal4-VP16 UAS-luciferase, luminescence, 20 h. AID 2546, 2010. Potency, µM (titrated, usually from 53.6 µM), inactives show at the highest dose activity, negative = inhibition, most hits filed as inhibitors;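 note: Gal4-VP16 expression switched on by copper sulfate through the metallothionein promoter; % is set by controls: 0 for no effect and ±100 for the full control effect; nearly all actives have a fitted effect of over 50% in size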
KB-3-1 cytotox = qHTS assay for MDR1-selective chemotherapeutics: Primary screen using the parental adenocarcinoma cell KB-3-1 | KB-3-1 viability, CellTiter-Glo ATP luminescence, 72 h | Potency, µM (titrated, usually from 46.1 µM), most hits filed as cytotoxic | actives 1.4% (n = 400,000) | AID 1347075, 2019; note: % is set by controls: 0 for no effect and ±100 for the full control effect; nearly all actives have a fitted effect of over 60% in size
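Multi-concentration cytotoxicity screen in KB-3-1 cells grown in DMEM lacking phenol red with 10% FBS. After 72 h at 37 °C with compound, ATP-dependent luminescence was recorded.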
SW480 rereplic = A quantitative high throughput screen for small molecules that induce DNA re-replication in SW480 colon adenocarcinoma cells | SW480 DNA re-replication, Hoechst DNA content imaging, 48 h | Potency, µM (titrated, usually from 46.1 µM), for the others: at the highest dose re-replication activation, actives largely listed as activators | actives 1.8% (n = 340,000) | AID 624297, 2012; note: % of control where 0% means no effect; nearly all actives have a fitted effect of over 55% in size
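Image-based read-out: total Hoechst fluorescence of nuclei (405 nm excitation, 500-530 nm emission), with hits raising the fraction of high-intensity nuclei. SW480 colon cells incubated 48 hr with compounds at 37 C.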
Numbers without * were called inactive; i = inactive; ? = inconclusive; . = no result given; [ ] = another dose, or the depositor's remark. Shown are actives, neighbours in structure and some others; about 10% of the full set was active somewhere. Calls come from the whole dose curve; as a rule, active = well fitted curve in the direction sought with a large enough effect; inconclusive = small, poorly fitted or top-dose-only effect, or another doubt; inactive = no such curve, though single readings can be large; an effect the other way counts as inactive or inconclusive. Potency is the fitted concentration of half-maximal effect.

SMILES | RORg inh | KB-V1 cytotox | MCF10A rereplic | Gal4-VP16 FLuc | KB-3-1 cytotox | SW480 rereplic
COc1ccc(/C=C/c2cc(=O)c3cc(Cl)ccc3o2)cc1 | 36% | ? | 21µM* | -6% | i | ?
O=C(CSc1nnc(-c2ccc(O)cc2)o1)N1CCOCC1 | 4% | i | -9% | 4% | i | -4%[9.22 µM]
CCOc1ccc(NC(=O)N2CCC(n3nnc4cc(C)ccc43)CC2)cc1 | 43% | ? | 15% | -9% | i | 15µM*
CCN(CC)CCCNC(=O)CNC(=O)c1nn(-c2ccc(OC)cc2OC)c(=O)c2ccccc12 | . | ? | . | . | i | .
CCOC(=O)c1sc(NC(=O)c2cc(-c3ccc(F)cc3)on2)c(C(=O)OCC)c1C | . | i | . | . | i | .
CN(N)c1nc2ccccc2nc1C(F)(F)F | -4% | i | 18% | 6% | i | -2%
Cc1ccc(S(=O)(=O)N2CCCCC2)cc1NCC(=O)Nc1ccc(Br)cc1F | . | ? | . | . | 3.3µM* | .
Clc1ccc(CSc2ccc(-c3ccccn3)nn2)cc1 | -9% | ? | 17% | ? | ? | ?
NC(=O)CSc1nnc(-c2cccs2)n1Cc1ccco1 | 22% | ? | 0% | -12% | i | -27%
CCOC(=O)c1sc(NC(=O)CSc2nc(-c3ccco3)cc(C(F)(F)F)n2)c(C#N)c1C | -23% | i | -2% | 1% | i | -3%
O=C(NCCCN1CCN(c2ccc(F)cc2)CC1)c1cnn(-c2ccc(F)cc2)c1-n1cccc1 | . | 18µM* | . | . | ? | .
CCOC(=O)N1CCN(C(=O)C[C@@H]2C[C@@]3(C(=O)OC)CC(C)(C)CC=C3N(Cc3cccc4ccccc34)C2=O)CC1 | . | 18µM* | . | . | i | .
CCOC(=O)c1[nH]c(C)c(C(=O)O)c1C | -1% | . | . | 4% | . | .
CCN(CC)C(=O)CSc1nnc(-n2nc(C)cc2C)c2ccccc12 | 18% | 13µM* | -6% | 5% | i | -9%
Cn1nnnc1Sc1ncnc2scc(-c3ccc([N+](=O)[O-])cc3)c12 | . | i | 2.6µM* | . | ? | 21%
CCOC(=O)N/N=C1/C[C@@H](O)[C@@H](O)[C@@H]2[C@@H]3C(=O)N(C[C@@H]4CCCO4)C(=O)[C@H]3CC[C@@H]12 | 23%[10 µM] | . | . | -6%[10 µM] | . | .
CCCC[C@H](NC(=O)[C@H](CO)NC(=O)[C@H](Cc1ccc(O)cc1)NC(=O)[C@H](CO)NC(C)=O)C(=O)N[C@@H](CCC(=O)O)C(=O)N[C@@H](Cc1cnc[nH]1)C(=O)N[C@H](Cc1ccccc1)C(=O)N[C@@H](CCCNC(=N)N)C(=O)N[C@@H](Cc1c[nH]c2ccccc12)C(=O)NCC(=O)N[C@@H](CCCCN)C(=O)N1CCC[C@H]1C(=O)N[C@H](C(N)=O)C(C)C | -15% | . | . | -5% | . | .
C=CC[C@H]1Cc2c(cccc2[N+](=O)[O-])[C@H](CC=C)N1 | 22% | i | 2% | -5% | i | ?
CCc1nc2ccc(C(=O)Nc3cccc(NS(C)(=O)=O)c3)cn2c1N(C)C(=O)c1cccc(OC)c1 | . | ? | . | . | i | .
Clc1ccccc1-c1nc(-c2cccnc2)no1 | ? | i | ? | -18% | i | -2%
COc1cccc(C(=O)NCC(=O)OCC(=O)C(C)(C)C)c1 | 2.5µM* | i | 0% | -3% | i | -116%
CCOC(=O)c1sc2ccccc2c1S(=O)(=O)NCc1ccccc1OC | . | i | . | . | i | .
COc1cc2c(cc1OC)C(C)N(C(=O)c1cc(Cl)nc(Cl)c1)CC2 (stereo not given) | -9% | i | 9.2µM* | 0% | ? | 8.2µM*
CCOC(=O)c1c(C)c(C(=O)Nc2ccc(N(C)C)cc2)c(C)n1CC | ? | 4.1µM* | 6.5µM* | ? | 7.3µM* | 10µM*
COc1ccc(NC(=O)Cn2c(=O)n(-c3ccc(OC)cc3)c(=O)c3sc4ccccc4c32)cc1 | . | i | . | . | i | .
SMILES | RORg inh | KB-V1 cytotox | MCF10A rereplic | Gal4-VP16 FLuc | KB-3-1 cytotox | SW480 rereplic
COc1cccc(N2CCN(C(=O)c3ccc(C)c(NC(=O)c4nsc5ccccc45)c3)CC2)c1 | . | i | . | . | i | .
Cc1cc(C(=O)N2CCN(c3ccc([N+](=O)[O-])cc3)CC2)c(C)o1 | 17% | i | 3.7µM* | 1% | i | 4.1µM*
CC(Sc1nc(NCc2ccccc2)nc(N(C)C)n1)C(=O)Nc1ccccc1 (stereo not given) | 42% | i | ? | -9% | i | -5%
Nc1[nH]n2c(=O)cc(-c3ccccc3)nc2c1N=Nc1ccccc1 | -35% | ? | ? | 10% | 8.2µM* | 6%
CCNS(=O)(=O)c1ccc(CCC(=O)NC2CCCC2)cc1 | -8% | i | 10% | -1% | i | 5%
Cc1ccc(-n2nnnc2SCC(=O)NNC(=O)c2ccco2)c(C)c1 | 2% | i | 21µM* | -3% | i | -15%
Cc1ccc2nc(-c3ccccc3N)[nH]c2c1 | 10µM* | ? | -2% | -3%[10 µM] | ? | ?
CCOC(=O)c1nnc(-c2ccccc2)nc1Sc1c(Cl)cccc1Cl | -28% | i | 15µM* | 18µM* | i | ?
COc1cccc(NC(=O)CSc2nc3ccc(NC(=O)c4cccs4)cc3s2)c1 | . | i | . | . | i | .
COCCCn1c(N)c(-c2nc3ccccc3n2C)c2nc3ccccc3nc21 | 4µM* | i | 23µM* | 7.1µM* | i | ?
O=C1NCCCC2c3cc(O)c4ccccc4c3OC12N1CCCCC1 (stereo not given) | 10µM* | . | . | ? | . | .
CN(C)c1ccc(-c2ccc(CCO)cc2)cc1 | . | i | . | . | i | .
COc1cccc(NC(=O)N2CCC(n3c(C)nc4cccnc43)CC2)c1 | . | i | . | . | i | .
Cc1cc(C)c2nc(NNC(=O)c3cc(=O)c4ccccc4o3)sc2c1 | 5µM* | i | ? | ? | i | 6%
Cc1c(NC(=S)N/N=C/c2ccc(N(C)C)cc2)c(=O)n(-c2ccccc2)n1C | 18µM* | i | -3% | ? | i | 0%
COc1ccc(S(=O)(=O)N2CCCCC2)cc1N(C)S(=O)(=O)c1ccccc1 | ? | i | 0% | -8% | i | 16%
NC(=S)N/N=C1\CC(n2nnn(-c3cccc(Cl)c3)c2=S)C2COC1O2 (stereo not given) | 4µM* | i | -6% | ? | i | -2%
CC1=C(C(=O)N2CCCCCC2)CC(CC(=O)NCCCN(C)C)C(=O)N1Cc1ccc(F)cc1 (stereo not given) | . | i | . | . | i | .
CCOc1ccc(/C=N/NC(=O)c2cc(-c3ccco3)nc3ccccc23)cc1 | ? | i | 4.1µM* | ? | i | ?
Cc1ccc(/C=C2/NC(=O)N(Cc3ccccc3)C2=O)o1 | ? | i | 25% | ? | i | ?
CN(C)CCCNc1nc2cc(-c3ccc4c(ccn4C)c3)sc2c(=O)n1C | . | i | . | . | i | .
Cc1ccc(OCCN2C(=O)c3ccccc3C2=O)cc1 | 13% | i | 5% | ? | i | 1%
